# GPR151 activ = activators of human GPR151; PathHunter beta-arrestin GPR151 cells, luminescence; activation, % at 11.2 µM; 1% of 650,000 active; in the data active means activation above about 4.9%;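 further: 0% = median of compound wells and 100% = cells with positive control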
# FBW7 act = human FBW7 E3 ligase activation, primary screen. Q969H0. AID 1259310. normalized activity (activation), % at 26.1 µM. AlphaScreen FBW7–phospho-cyclin E peptide binding, activator screen. 0.13% of 650,000 active; in the data active means normalized activity above about 1.9%;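 further: purified mutant Fbw7 with reduced substrate affinity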
# MITF primary = human MITF inhibition, primary screen; AID 1259374; O75030; AlphaScreen MITF homodimerization, bead proximity signal; 0.91% of 650,000 active; inhibition, % at 2.6 µM; in the data active means inhibition above about 50%;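 further: 0% = vehicle wells with protein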
# Target sequence (O75030 whole entry, looked up): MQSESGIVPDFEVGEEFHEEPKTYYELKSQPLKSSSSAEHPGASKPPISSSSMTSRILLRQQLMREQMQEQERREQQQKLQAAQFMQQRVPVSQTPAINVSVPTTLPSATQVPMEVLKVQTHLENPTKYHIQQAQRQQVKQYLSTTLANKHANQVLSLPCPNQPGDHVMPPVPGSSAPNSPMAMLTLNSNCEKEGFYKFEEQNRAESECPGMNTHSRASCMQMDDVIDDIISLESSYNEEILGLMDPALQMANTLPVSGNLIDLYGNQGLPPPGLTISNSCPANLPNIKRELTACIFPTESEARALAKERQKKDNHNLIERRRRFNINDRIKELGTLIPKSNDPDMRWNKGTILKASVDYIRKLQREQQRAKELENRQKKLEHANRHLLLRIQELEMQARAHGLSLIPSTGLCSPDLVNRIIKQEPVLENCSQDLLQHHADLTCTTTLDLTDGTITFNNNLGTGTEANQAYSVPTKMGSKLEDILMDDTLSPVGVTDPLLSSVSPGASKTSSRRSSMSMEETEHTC
# TEAD-YAP block = TEAD-YAP interaction inhibition; inhibition, % at 9.12 µM; 1.4% of 640,000 active; AID 1259422; HEK-TIYL cells, TEAD-Gal4/YAP UAS-luciferase luminescence; in the data active means inhibition above about 32%;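 further: 0% = median of test compound wells and 100% = reference inhibitor wells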
# The depositor's hits bear a star. An excerpt weighted towards active compounds, which were near 3.4% of everything screened.
SMILES,GPR151 activ,FBW7 act,MITF primary,TEAD-YAP block
COC(=O)Nc1nc2ccc(C(=O)c3cccs3)cc2[nH]1,-1,0,7,56*
CCOc1ccc(NC(=O)CC2S/C(=N\N=C3CCCCCC3)NC2=O)cc1 (centres undefined),0,0,21,9
COc1cc(NC(=O)c2cccc(-n3cc(NC(=O)Nc4ccccc4)cn3)c2)cc(OC)c1OC,0,0,1,37*
O=C1c2ccccc2C(=O)N1CCN1CCCC2(C1)Nc1ccccc1-n1cccc12 (centres undefined),0,0,7,-4
CCc1ccc(S(=O)(=O)Nc2cccc(N3CCCS3(=O)=O)c2)cc1,1,0,15,33*
CCOc1ccccc1N(C)C(=O)Cc1c(C(=O)O)[nH]c2ccccc12,1,0,-4,9
COc1ccc(N2C(C(C)=O)=NN(c3ccc(Cl)cc3)C2c2ccc(OCc3c(Cl)cccc3Cl)c(OC)c2)cc1 (centres undefined),0,0,7,-1
COc1ccc(/C=C/C(=O)Nc2ccc(S(=O)(=O)N3CCCCCC3)cc2)cc1,1,0,6,32*
Nc1nccc(-c2ccc3nc(C4COc5ccc(C(=O)NCc6cccs6)cc5C4)[nH]c3c2)n1 (centres undefined),0,0,-2,-1
O=C1C2C3C=CC(C3)C2C(=O)N1c1cccc([N+](=O)[O-])c1 (centres undefined),0,1,11,4
Cc1sc(NC(=O)C(C)Oc2ccc([N+](=O)[O-])cc2)c(C(N)=O)c1C (centres undefined),-1,0,10,15
CCOc1ccc(C2C=C(c3ccc(CC)cc3)Nc3ncnn32)cc1OC (centres undefined),0,0,27,37*
COC(=O)C1=CN(C)C=C(C(=O)OC)C1c1ccc(C)s1,1,0,3,2
CN1C(=O)c2c(sc3c2CCCC3)NC1c1ccc([N+](=O)[O-])cc1 (centres undefined),0,0,-4,-6
Cc1nc(C)n(-c2ccc(Nc3ncc4ccc(-c5cn[nH]c5)cc4n3)cc2)n1,-1,0,11,73*
Nc1cc(N=Cc2c(O)[nH]c(=S)[nH]c2=O)ccc1O,2,-1,92*,5
N#Cc1ccccc1NC(=O)c1ccc(S(=O)(=O)N2CCCCC2)cc1,-2,0,6,-11
COc1ccccc1C(=O)Nc1cc(-c2nc3cc(C(C)C)ccc3o2)ccc1Cl,0,0,0,35*
Cc1nc2cc3ccccc3cc2c(=O)n1/N=C/N(C)C,1,0,5,-17
COCc1cc(CN2CCN(c3ccccc3OC)CC2)c(O)c2ncccc12,4,0,107*,42*
CCCOc1ccc(-c2csc(NC(=O)CS(=O)(=O)c3ccc(F)cc3)n2)cc1,2,0,6,1
COc1cc(C(=O)N/N=C(\C)c2ccc(N)cc2)cc(OC)c1OC,0,0,-14,49*
O=C(C(=O)N1CCN(C(=O)c2ccco2)CC1)c1c(-c2ccccc2)cc2ccccn12,0,0,3,42*
COc1cc(C(=O)NN=C(C2CC2)C2CC2)cc(OC)c1OC,-1,0,-5,59*
COc1ccc(Br)cc1/C=N\NC(=O)CNc1ccccc1C,0,0,-3,-1
SMILES,GPR151 activ,FBW7 act,MITF primary,TEAD-YAP block
Cc1cc(C)c(C(=O)/C=C/c2ccncc2)c(=O)[nH]1,0,0,-13,32
N#CC1=C(N)n2c(s/c(=C/c3ccc4c(c3)OCO4)c2=O)=C(C#N)C1c1ccc2c(c1)OCO2 (centres undefined),1,0,-10,-10
CCOC(=O)c1c(NC(=O)/C(C#N)=C/c2cccnc2)sc2c1CCCC2,3,0,-5,4
Cc1ccc(CNC(=O)c2ccc(C)cc2)cc1,0,1,28,-20
CCOC(=O)c1ccc2nc(C)cc(Nc3cccc(O)c3)c2c1,-2,0,-2,75*
CC(C)n1cnc2c(NCc3nc4ccccc4[nH]3)nc(-c3ccc(C(=O)N4CCN(C)CC4)cc3)nc21,-1,0,7,65*
CC(=O)c1cccc(-c2nc(NCCc3ccc(O)cc3)c3ncn(-c4ccccc4)c3n2)c1,1,0,12,72*
C/C(=N/NC(=O)c1cc(O)cc(O)c1)c1ccco1,-1,0,5,0
Cc1cc(C)n(CC(O)Cn2c(C)c(C)c3ccccc32)n1 (centres undefined),0,0,53*,-5
NC(=O)c1c(Cl)nsc1Cl,-2,0,8,65*
O=C(COC(=O)c1ccccc1[N+](=O)[O-])c1ccc(Cl)cc1,3,0,8,-11
O=C(COc1cccc2ccccc12)Nc1ccncc1,0,0,6,40*
O=C(NNC(=O)c1cccnc1SCc1cccc([N+](=O)[O-])c1)c1ccccn1,-1,-1,24,39*
O=[N+]([O-])c1ccc(Sc2nnnn2-c2ccccc2)c([N+](=O)[O-])c1,-1,0,3,-9
Cn1c(-c2ccccc2Cl)nn(CN2CCC(C(N)=O)CC2)c1=S,1,0,-15,15
Cc1cc(C(=O)CN2CCN(C)CC2)c(C)n1-c1ccc(Br)cc1,-1,0,88*,8
COc1ccccc1-c1nnc(-c2cc3c(ccc4ccccc43)oc2=O)o1,0,0,10,-4
Cc1ccc(Nc2ncc(F)c(Nc3ccc(C)cc3)n2)cc1,2,0,7,3
O=C(/C=C/c1ccsc1)c1ccc(N2CCOCC2)cc1,1,0,3,-50
CC(=O)Nc1ccc(Nc2nc(-c3csc4ccccc34)nc3c2ncn3CCN2CCCC2=O)cc1,0,0,-10,3
O=S1(=O)c2cccc3cccc(c23)N1Cc1cccc(Br)c1,-1,0,-6,-8
COc1ccc(CCNc2nc(SCC(=O)N3CCN(c4ccccc4OC)CC3)nc3ccccc23)cc1OC,-1,1,-1,34*
CCCCN(CC)S(=O)(=O)c1ccc(F)c(C(=O)Nc2ccc(OC)cc2)c1,0,0,1,-9
O=C(c1ccc([N+](=O)[O-])s1)N(c1nccs1)C1CCCCC1,0,0,4,-17
CC(=O)Nc1ccc(Nc2cc(C)nc3c(C)cc(C)cc23)cc1,0,0,1,9
COc1ccc(CNc2ccnc3c(-c4cccc(C(=O)NCCN(C)C)c4)cnn23)cc1,-1,0,1,-52
CC(C)c1ccc2oc(-c3ccc(Cl)c(NC(=O)Cc4ccccc4)c3)nc2c1,0,0,-4,61*

# Screening data as filed in PubChem.
